The values below come from the supplement of paper PMC10849652.

Experiment in all cases: log2 fold change, soluble protein after heating vs DMSO (PISA); higher = thermal stabilisation; K562 lysate, 10 uM; active = over 0.2 and 3.5 SD of the protein, either way, in both replicates (recomputed)
Compound in experiment [1]: NCC(=O)Nc1ccc(-n2nc(C(F)(F)F)cc2-c2ccc3c(ccc4ccccc43)c2)cc1
The method in brief: (§1)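 A 30 min treatment with 10 μM compound was applied to crude K562 extract at 1 mg/mL protein in PBS pH 7.4 with 1 mM MgCl2. Heating for 3 min spanned 48°C-58°C, after which aliquots were pooled, adjusted to 0.5% NP-40 at 4°C and spun at 21,000xg for 90 min. TMTpro 16plex LC-MS/MS of the supernatant, with channel sums equalised, gave values recorded as log-two fold change in thermal stability against solvent controls, from duplicates.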

Compound in the next experiment: O=C(CCCCCCC(=O)Nc1ccccc1)NO [vorinostat]
The method in brief: as §1

Compound in the next experiment: O=C(O)c1ccc2c(c1)nc(Nc1cccc(Cl)c1)c1ccncc12 [silmitasertib]
In a few lines:
as §1

Compound in experiment [2]: O=C1NC(=O)C(c2cnc3ccccn23)=C1c1cn2c3c(cc(F)cc13)CN(C(=O)N1CCCCC1)CC2
The method in brief:
as §1

Compound in the next experiment: c1cn2cc(-c3ccc4cn[nH]c4c3)nc(Nc3ccc(N4CCOCC4)cc3)c2n1 [entospletinib]
The method in brief: as §1

The full data set covers some 8,800 targets. This sample favours those with a hit. About 0.5% of all pairs of compound and target were hits. Values without a mark were called inactive.

UniProt O95628, sequence (O95628 whole entry, looked up): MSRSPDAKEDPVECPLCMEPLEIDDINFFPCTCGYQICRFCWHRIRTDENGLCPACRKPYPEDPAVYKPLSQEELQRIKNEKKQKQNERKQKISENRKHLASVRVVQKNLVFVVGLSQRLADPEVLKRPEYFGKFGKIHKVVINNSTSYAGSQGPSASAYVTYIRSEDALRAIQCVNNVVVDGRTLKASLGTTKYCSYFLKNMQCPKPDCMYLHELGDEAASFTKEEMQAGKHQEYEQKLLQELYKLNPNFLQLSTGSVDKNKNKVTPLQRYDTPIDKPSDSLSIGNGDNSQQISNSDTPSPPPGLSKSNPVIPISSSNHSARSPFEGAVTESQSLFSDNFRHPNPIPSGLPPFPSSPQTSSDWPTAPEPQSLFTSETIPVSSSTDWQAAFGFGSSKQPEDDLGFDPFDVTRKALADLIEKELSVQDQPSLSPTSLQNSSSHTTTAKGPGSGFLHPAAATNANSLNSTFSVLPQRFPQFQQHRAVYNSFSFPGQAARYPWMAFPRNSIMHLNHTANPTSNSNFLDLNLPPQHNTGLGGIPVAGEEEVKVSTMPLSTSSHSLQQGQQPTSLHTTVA
UniProt P21964, sequence (P21964 whole entry, looked up): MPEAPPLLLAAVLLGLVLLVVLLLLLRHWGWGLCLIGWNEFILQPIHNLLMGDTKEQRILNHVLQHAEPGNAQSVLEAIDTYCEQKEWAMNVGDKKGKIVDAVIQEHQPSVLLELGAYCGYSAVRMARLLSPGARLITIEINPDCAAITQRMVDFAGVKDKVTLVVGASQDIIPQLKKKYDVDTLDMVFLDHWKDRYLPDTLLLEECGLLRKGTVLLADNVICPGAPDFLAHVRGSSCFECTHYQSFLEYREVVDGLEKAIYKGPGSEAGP
UniProt Q14008, sequence (Q14008 whole entry, looked up): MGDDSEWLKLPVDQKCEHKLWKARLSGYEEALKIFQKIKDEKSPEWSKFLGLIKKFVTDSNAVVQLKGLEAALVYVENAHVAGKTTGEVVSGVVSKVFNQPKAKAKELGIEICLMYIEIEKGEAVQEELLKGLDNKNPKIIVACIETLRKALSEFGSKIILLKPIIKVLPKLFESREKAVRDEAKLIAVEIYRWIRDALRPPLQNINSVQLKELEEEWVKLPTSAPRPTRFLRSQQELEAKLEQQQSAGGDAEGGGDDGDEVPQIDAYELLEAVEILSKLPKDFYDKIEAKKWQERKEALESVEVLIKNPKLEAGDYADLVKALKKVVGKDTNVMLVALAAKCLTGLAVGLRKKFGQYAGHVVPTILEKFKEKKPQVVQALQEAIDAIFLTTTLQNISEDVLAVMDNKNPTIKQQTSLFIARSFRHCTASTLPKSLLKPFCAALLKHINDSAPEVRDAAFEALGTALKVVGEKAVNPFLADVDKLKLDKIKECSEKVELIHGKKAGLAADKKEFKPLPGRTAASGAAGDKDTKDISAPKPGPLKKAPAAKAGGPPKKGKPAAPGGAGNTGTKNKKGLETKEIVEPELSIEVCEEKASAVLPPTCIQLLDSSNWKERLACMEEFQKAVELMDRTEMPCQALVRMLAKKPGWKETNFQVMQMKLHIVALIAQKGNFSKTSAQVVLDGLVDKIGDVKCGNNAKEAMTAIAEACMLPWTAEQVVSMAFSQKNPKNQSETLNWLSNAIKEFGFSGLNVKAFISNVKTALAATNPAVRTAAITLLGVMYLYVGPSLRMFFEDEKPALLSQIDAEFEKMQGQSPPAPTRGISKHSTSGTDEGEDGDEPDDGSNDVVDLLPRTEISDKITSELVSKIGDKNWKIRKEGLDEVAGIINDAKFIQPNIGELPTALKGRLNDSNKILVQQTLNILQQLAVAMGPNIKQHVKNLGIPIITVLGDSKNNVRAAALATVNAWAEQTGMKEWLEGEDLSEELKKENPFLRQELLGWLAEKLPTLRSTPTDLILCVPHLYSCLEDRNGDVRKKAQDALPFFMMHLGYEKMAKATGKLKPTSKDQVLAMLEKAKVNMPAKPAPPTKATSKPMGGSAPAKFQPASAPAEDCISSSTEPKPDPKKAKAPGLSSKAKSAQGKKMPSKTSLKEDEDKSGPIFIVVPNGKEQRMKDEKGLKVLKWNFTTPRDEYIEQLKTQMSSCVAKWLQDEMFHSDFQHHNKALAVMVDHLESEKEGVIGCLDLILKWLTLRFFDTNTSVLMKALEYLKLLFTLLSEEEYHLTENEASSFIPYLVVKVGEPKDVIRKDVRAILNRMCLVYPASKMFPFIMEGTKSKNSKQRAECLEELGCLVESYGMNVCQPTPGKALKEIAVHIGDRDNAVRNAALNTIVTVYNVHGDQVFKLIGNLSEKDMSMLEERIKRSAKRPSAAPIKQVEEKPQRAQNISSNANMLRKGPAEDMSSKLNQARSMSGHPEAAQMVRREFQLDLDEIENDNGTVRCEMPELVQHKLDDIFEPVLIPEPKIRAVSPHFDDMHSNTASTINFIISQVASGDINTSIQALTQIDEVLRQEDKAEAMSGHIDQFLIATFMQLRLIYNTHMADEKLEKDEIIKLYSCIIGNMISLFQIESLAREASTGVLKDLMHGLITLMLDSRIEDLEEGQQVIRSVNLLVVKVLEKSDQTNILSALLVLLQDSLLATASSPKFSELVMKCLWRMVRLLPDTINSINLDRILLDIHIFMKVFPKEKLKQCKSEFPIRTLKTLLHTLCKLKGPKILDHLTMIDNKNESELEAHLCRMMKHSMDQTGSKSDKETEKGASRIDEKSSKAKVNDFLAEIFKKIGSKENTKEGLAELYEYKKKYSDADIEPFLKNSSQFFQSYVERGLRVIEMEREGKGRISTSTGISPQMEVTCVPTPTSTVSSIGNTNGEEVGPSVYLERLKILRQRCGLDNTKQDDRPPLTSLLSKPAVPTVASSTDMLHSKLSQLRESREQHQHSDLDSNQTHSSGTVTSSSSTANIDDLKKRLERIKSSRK
UniProt Q96DG6, sequence (Q96DG6 whole entry, looked up): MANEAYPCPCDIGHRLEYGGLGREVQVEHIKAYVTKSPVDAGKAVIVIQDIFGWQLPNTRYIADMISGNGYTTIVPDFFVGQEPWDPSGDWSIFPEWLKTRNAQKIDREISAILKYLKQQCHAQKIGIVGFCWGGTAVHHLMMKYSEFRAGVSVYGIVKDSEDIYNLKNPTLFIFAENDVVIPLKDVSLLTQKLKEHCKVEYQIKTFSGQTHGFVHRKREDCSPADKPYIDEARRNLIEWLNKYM
UniProt P00374, sequence (P00374 whole entry, looked up): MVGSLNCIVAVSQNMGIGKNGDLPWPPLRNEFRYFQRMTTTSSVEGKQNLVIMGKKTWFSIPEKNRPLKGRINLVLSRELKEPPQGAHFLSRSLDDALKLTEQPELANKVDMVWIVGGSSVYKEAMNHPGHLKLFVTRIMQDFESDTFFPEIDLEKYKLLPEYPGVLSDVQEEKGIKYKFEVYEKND
UniProt Q15398, sequence (Q15398 whole entry, looked up): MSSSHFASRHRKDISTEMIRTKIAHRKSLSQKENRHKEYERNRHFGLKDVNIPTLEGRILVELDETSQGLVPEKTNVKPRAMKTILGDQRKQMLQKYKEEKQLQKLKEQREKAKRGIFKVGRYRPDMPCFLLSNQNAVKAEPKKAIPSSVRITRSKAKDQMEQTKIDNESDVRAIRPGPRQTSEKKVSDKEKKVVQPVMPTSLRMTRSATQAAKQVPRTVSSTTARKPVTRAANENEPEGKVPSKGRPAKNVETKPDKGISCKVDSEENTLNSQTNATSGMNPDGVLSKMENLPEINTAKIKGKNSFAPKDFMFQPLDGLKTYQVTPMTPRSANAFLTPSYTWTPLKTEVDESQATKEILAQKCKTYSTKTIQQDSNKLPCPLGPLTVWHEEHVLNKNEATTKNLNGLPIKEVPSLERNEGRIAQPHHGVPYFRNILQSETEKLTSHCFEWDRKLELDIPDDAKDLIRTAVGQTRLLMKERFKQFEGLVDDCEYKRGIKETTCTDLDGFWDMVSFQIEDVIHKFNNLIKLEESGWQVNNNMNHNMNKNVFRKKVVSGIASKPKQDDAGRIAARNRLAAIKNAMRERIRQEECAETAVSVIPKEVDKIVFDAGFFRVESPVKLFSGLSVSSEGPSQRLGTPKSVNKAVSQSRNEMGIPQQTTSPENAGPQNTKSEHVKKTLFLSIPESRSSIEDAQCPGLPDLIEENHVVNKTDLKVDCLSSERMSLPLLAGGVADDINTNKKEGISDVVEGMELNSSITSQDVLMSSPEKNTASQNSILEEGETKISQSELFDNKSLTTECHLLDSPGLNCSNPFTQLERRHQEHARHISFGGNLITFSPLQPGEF
UniProt O75208, sequence (O75208 whole entry, looked up): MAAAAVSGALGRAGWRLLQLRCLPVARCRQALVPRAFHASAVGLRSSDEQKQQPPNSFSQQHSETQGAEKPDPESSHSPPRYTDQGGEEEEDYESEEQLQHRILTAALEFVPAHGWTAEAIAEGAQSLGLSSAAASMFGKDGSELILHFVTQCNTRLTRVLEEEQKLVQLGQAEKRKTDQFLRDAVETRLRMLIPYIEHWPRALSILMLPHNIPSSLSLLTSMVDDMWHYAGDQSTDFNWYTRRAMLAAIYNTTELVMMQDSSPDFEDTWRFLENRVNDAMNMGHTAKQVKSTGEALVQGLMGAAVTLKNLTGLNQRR
UniProt O94760, sequence (O94760 whole entry, looked up): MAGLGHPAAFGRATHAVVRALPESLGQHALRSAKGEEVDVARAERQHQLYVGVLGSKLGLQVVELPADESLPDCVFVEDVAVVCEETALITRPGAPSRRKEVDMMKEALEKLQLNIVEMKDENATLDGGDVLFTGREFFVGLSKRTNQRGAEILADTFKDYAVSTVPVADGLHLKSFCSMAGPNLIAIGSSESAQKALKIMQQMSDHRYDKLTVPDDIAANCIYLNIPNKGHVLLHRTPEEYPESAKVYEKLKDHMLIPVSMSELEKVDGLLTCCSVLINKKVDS
UniProt O60762, sequence (O60762 whole entry, looked up): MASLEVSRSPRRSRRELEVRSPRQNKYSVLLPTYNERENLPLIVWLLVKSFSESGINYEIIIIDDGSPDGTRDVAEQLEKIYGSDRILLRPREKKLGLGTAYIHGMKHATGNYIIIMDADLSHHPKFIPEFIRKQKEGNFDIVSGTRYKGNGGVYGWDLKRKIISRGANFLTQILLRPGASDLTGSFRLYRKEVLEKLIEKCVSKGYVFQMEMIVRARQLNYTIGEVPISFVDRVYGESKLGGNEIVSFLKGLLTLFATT

For COMT (UniProt P21964), the log2 fold change was -0.106 in experiment [1]; -0.294 (active) with vorinostat; 0.04 with silmitasertib; 0.007 in experiment [2]; 0.015 with entospletinib.

For the target DHRS1 (UniProt Q96LJ7), the log2 fold change is -0.154 in experiment [1]; -0.561 (active) in the experiment with vorinostat; -0.021 in the experiment with silmitasertib; -0.055 in experiment [2]; -0.138 with entospletinib.

Take CNOT4 isoform 6 (UniProt O95628): the log2 fold change in experiment [1] is -0.028; with vorinostat, 0.046; with silmitasertib it was -0.032; in experiment [2], -0.057; in the experiment with entospletinib it was -0.011.

Take DDB2 (UniProt Q92466): the log2 fold change is 0.054 in experiment [1]; 0.048 in the experiment with vorinostat; -0.022 with silmitasertib; -0.002 in experiment [2]; 0.019 with entospletinib.

As for DNAJC3 (UniProt Q13217), the log2 fold change in experiment [1] is -0.029; with vorinostat, 0.064; with silmitasertib, 0.017; in experiment [2], 0.033; in the experiment with entospletinib, 0.

DDX54 isoform 2 (UniProt Q8TDD1): the log2 fold change in experiment [1] is 0.131; with vorinostat, 0.066; with silmitasertib, -0.006; in experiment [2] it was -0.008; with entospletinib, -0.009.

Take CMBL (UniProt Q96DG6): the log2 fold change in experiment [1] is -0.065; with vorinostat, 0.09; with silmitasertib it was 0.042; in experiment [2], 0.071; with entospletinib it was 0.037.

On to DLGAP5 (UniProt Q15398), for which the log2 fold change is -0.008 in experiment [1]; -0.252 (active) in the experiment with vorinostat; -0.002 with silmitasertib; -0.006 in experiment [2]; -0.004 in the experiment with entospletinib.

For COG7 (UniProt P83436), the log2 fold change in experiment [1] is -0.013; with vorinostat, -0.287 (active); with silmitasertib, 0.06; in experiment [2] it was 0.034; with entospletinib, 0.033.

Turning to CKAP5 (UniProt Q14008), the log2 fold change in experiment [1] was -0.013; with vorinostat it was -0.269 (active); with silmitasertib, 0.011; in experiment [2], 0.002; with entospletinib, 0.005.

On to CYP2S1 isoform 2 (UniProt Q96SQ9), for which the log2 fold change was 0.014 in experiment [1]; 0.067 with vorinostat; -0.027 in the experiment with silmitasertib; -0.025 in experiment [2]; 0.055 with entospletinib.

On to DHFR (UniProt P00374), for which the log2 fold change is -0.045 in experiment [1]; -0.214 with vorinostat; 0.133 with silmitasertib; 0 in experiment [2]; 0.002 with entospletinib.

As to CHUK (UniProt O15111), the log2 fold change in experiment [1] was -0.016; with vorinostat it was -0.492 (active); with silmitasertib, 0.103; in experiment [2] it was 0.054; in the experiment with entospletinib, 0.012.

With CWC22 (UniProt Q9HCG8), the log2 fold change in experiment [1] is -0.012; with vorinostat it was -0.156; with silmitasertib, 0.032; in experiment [2] it was -0.016; in the experiment with entospletinib, 0.015.

With DHRS3 (UniProt O75911), the log2 fold change is 0.032 in experiment [1]; -0.055 in the experiment with vorinostat; -0.062 with silmitasertib; 0.025 in experiment [2]; 0.096 with entospletinib.

For the target CIP2A (UniProt Q8TCG1), the log2 fold change in experiment [1] was 0.043; with vorinostat, -0.608 (active); with silmitasertib it was 0.055; in experiment [2], 0.011; with entospletinib, 0.008.

Turning to CNOT6L (UniProt Q96LI5), the log2 fold change is 0.019 in experiment [1]; -0.032 with vorinostat; 0.004 with silmitasertib; 0.017 in experiment [2]; 0 in the experiment with entospletinib.

As for DGCR8 (UniProt Q8WYQ5), the log2 fold change in experiment [1] was -0.027; with vorinostat, -0.38 (active); in the experiment with silmitasertib it was -0.041; in experiment [2], -0.054; in the experiment with entospletinib, -0.066.

Take CLIP1 isoform 1 (UniProt P30622): the log2 fold change was -0.008 in experiment [1]; 0.092 with vorinostat; -0.01 with silmitasertib; -0.01 in experiment [2]; -0.009 with entospletinib.

With COQ9 (UniProt O75208), the log2 fold change in experiment [1] is 0.005; in the experiment with vorinostat, 0.084; with silmitasertib it was 0.002; in experiment [2], 0.031; with entospletinib, -0.012.

As for CHML (UniProt P26374), the log2 fold change in experiment [1] was 0.029; with vorinostat, -0.286 (active); with silmitasertib it was 0.003; in experiment [2] it was -0.022; with entospletinib it was 0.006.

Consider DDAH1 (UniProt O94760), for which the log2 fold change was -0.076 in experiment [1]; 0.07 with vorinostat; -0.035 in the experiment with silmitasertib; 0.017 in experiment [2]; -0.014 with entospletinib.

Turning to DCTN1 (UniProt Q14203), the log2 fold change in experiment [1] was 0.011; with vorinostat it was -0.261 (active); with silmitasertib it was -0.003; in experiment [2], 0.012; with entospletinib, 0.001.

Take DPM1 (UniProt O60762): the log2 fold change in experiment [1] is 0.05; with vorinostat, -0.01; with silmitasertib it was -0.016; in experiment [2], -0.011; with entospletinib, 0.02.
